Several values for one entry are separate records, joined by “and”; a condition that tells them apart may be missing. Identical values can stand only once. The campaign covered roughly 5,500 compounds. About 2,000 (36%) were called active. About 18% were inconclusive and are not listed. Cut-off read from the data, not from the text of the source: active = normalized growth mostly below about 0.91 (no sharp cut-off); inconclusive = no clear call, values can overlap the other calls; inactive = mostly above about 0.92. The list shows a part of the results.
Experiment: chemical genetic growth profiling, strain panel (AID 1159580);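 note: tested at 20 µM; growth read once vehicle control cultures reached saturation at 30 °C; 1 = growth at the plate median or of vehicle wells; lower values mean less growth of the strain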
Details: S. cerevisiae deletion strains, growth OD

Measured: normalized growth

CCNC(=O)CC[C@H](N)C(=O)O
inactive: locus YAL021C, strain ccr4, stronger effect = lower value 0.995 | locus YAL026C, strain drs2, stronger effect = lower value 1 | locus YAL030W, strain snc1, stronger effect = lower value 0.998 | locus YBL061C, strain skt5, stronger effect = lower value 0.993 | locus YBR009C, strain hhf1, stronger effect = lower value 1.02 | locus YBR021W, strain FUR4, stronger effect = lower value 1.03 | locus YBR023C, strain chs3, stronger effect = lower value 0.993 | locus YBR171W, strain sec66, stronger effect = lower value 1 | locus YBR229C, strain ROT2, stronger effect = lower value 0.991 | locus YBR231C, strain swc5, stronger effect = lower value 0.997 | locus YBR279W, strain paf1, stronger effect = lower value 1 | locus YCL011C, strain gbp2, stronger effect = lower value 1 | locus YCL016C, strain dcc1, stronger effect = lower value 0.996 | locus YCL029C, strain bik1, stronger effect = lower value 0.988 | locus YCL061C, strain MRC1, stronger effect = lower value 1 | locus YCL069W, strain vba3, stronger effect = lower value 1.01 | locus YCR088W, strain abp1, stronger effect = lower value 1 | locus YDL005C, strain med2, stronger effect = lower value 0.986 | locus YDL035C, strain GPR1, stronger effect = lower value 1.04 | locus YDL040C, strain nat1, stronger effect = lower value 0.998 | locus YDL074C, strain BRE1, stronger effect = lower value 1.02 | locus YDL101C, strain DUN1, stronger effect = lower value 0.965 | locus YDL134C, strain PPH21, stronger effect = lower value 1.01 | locus YDL185W, strain tfp1, stronger effect = lower value 0.996 | locus YDL192W, strain arf1, stronger effect = lower value 1 | locus YDR001C, strain nth1, stronger effect = lower value 0.997 | locus YDR069C, strain doa4, stronger effect = lower value 1.03 | locus YDR101C, strain arx1, stronger effect = lower value 1 | locus YDR137W, strain rgp1, stronger effect = lower value 1.01 | locus YDR159W, strain sac3, stronger effect = lower value 0.992 | locus YDR162C, strain NBP2, stronger effect = lower value 1.03 | locus YDR195W, strain ref2 0.994 | locus YDR297W, strain sur2, stronger effect = lower value 0.99 | locus YDR318W, strain mcm21, stronger effect = lower value 0.999 | locus YDR334W, strain swr1, stronger effect = lower value 1 | locus YDR335W, strain msn5, stronger effect = lower value 1 | locus YDR388W, stronger effect = lower value 1 | locus YDR392W, strain spt3, stronger effect = lower value 0.991 | locus YDR502C, strain sam2, stronger effect = lower value 0.999 | locus YEL003W, strain gim4, stronger effect = lower value 1.01 | locus YEL037C, strain rad23, stronger effect = lower value 0.996 | locus YEL061C, strain CIN8 (second series), stronger effect = lower value 1 | locus YEL061C, strain CIN8, stronger effect = lower value 0.999 | locus YER015W, strain faa2, stronger effect = lower value 1.01 | locus YER016W, strain bim1, stronger effect = lower value 0.991 | locus YER110C, stronger effect = lower value 0.981 | locus YER111C, strain swi4, stronger effect = lower value 1 | locus YER155C, strain BEM2 (second series), stronger effect = lower value 0.99 | locus YER155C, strain BEM2, stronger effect = lower value 0.974 | locus YER167W, strain BCK2, stronger effect = lower value 0.995 | locus YFR010W, strain ubp6, stronger effect = lower value 1 | locus YGL078C, strain dbp3, stronger effect = lower value 0.988 | locus YGL086W, strain mad1, stronger effect = lower value 1 | locus YGL167C, strain pmr1, stronger effect = lower value 0.997 | locus YGL173C, strain kem1, stronger effect = lower value 0.996 | locus YGL227W, strain vid30, stronger effect = lower value 0.992 | locus YGL240W, strain doc1, stronger effect = lower value 1 | locus YGL248W, strain PDE1, stronger effect = lower value 1 | locus YGL253W, strain hxk2, stronger effect = lower value 1 | locus YGR135W, strain pre9, stronger effect = lower value 1.01 | locus YGR252W, strain gcn5, stronger effect = lower value 1.04 | locus YHR013C, strain ard1, stronger effect = lower value 0.987 | locus YHR027C, strain rpn1, stronger effect = lower value 1.01 | locus YHR030C, strain SLT2, stronger effect = lower value 0.999 and 1.01 | locus YHR079C, strain IRE1 (second series), stronger effect = lower value 0.997 | locus YHR079C, strain IRE1, stronger effect = lower value 1.04 | locus YHR094C, strain hxt1, stronger effect = lower value 0.989 | locus YHR129C, strain ARP1, stronger effect = lower value 0.995 | locus YHR142W, strain chs7, stronger effect = lower value 1.01 | locus YHR200W, strain rpn10, stronger effect = lower value 0.994 | locus YIL066C, strain RNR3, stronger effect = lower value 1.04 | locus YIL073C, strain SPO22, stronger effect = lower value 0.979 | locus YIL125W, strain kgd1, stronger effect = lower value 0.995 | locus YIR030C, strain dcg1, stronger effect = lower value 0.994 | locus YJL092W, strain hpr5, stronger effect = lower value 0.993 | locus YJL095W, strain BCK1 (second series), stronger effect = lower value 0.99 | locus YJL095W, strain BCK1, stronger effect = lower value 1 and 1.04 | locus YJL115W, strain asf1, stronger effect = lower value 0.999 | locus YJL129C, strain trk1, stronger effect = lower value 0.999 | locus YJL134W, strain LCB3, stronger effect = lower value 0.998 | locus YJL154C, strain vps35, stronger effect = lower value 1 | locus YJL164C, strain tpk1, stronger effect = lower value 1.01 | locus YJL166W, strain qcr8, stronger effect = lower value 1 | locus YJL168C, strain set2, stronger effect = lower value 0.991 | locus YJL187C, strain SWE1 (second series), stronger effect = lower value 0.996 | locus YJR043C, strain POL32, stronger effect = lower value 1.05 | locus YJR066W, strain TOR1, stronger effect = lower value 0.958 | locus YJR075W, strain HOC1, stronger effect = lower value 0.995 | locus YKL009W, strain mrt4, stronger effect = lower value 0.986 | locus YKL068W, stronger effect = lower value 0.987 | locus YKL085W, strain MDH1 (second series), stronger effect = lower value 1.02 | locus YKL085W, strain MDH1, stronger effect = lower value 1.02 | locus YKL160W, strain elf1, stronger effect = lower value 0.999 | locus YKR001C, strain vps1, stronger effect = lower value 1 | locus YKR026C, strain gcn3, stronger effect = lower value 1 | locus YKR091W, strain srl3, stronger effect = lower value 1 | locus YLL001W, strain dnm1, stronger effect = lower value 0.997 | locus YLL026W, stronger effect = lower value 0.993 | locus YLL041C, strain sdh2, stronger effect = lower value 1 | locus YLR027C, strain aat2, stronger effect = lower value 0.997 | locus YLR039C, strain RIC1, stronger effect = lower value 1.03 | locus YLR058C, strain SHM2, stronger effect = lower value 0.998 | locus YLR102C, strain apc9, stronger effect = lower value 0.987 | locus YLR113W, strain HOG1, stronger effect = lower value 1.02 | locus YLR221C, strain rsa3, stronger effect = lower value 1.01 | locus YLR258W, strain gsy2, stronger effect = lower value 0.994 | locus YLR262C, strain YPT6 (second series), stronger effect = lower value 0.984 | locus YLR262C, strain YPT6, stronger effect = lower value 1.04 | locus YLR268W, strain sec22, stronger effect = lower value 0.986 | locus YLR320W, strain mms22, stronger effect = lower value 0.999 | locus YLR330W, strain CHS5, stronger effect = lower value 1.01 | locus YLR342W, strain FKS1 (second series), stronger effect = lower value 1.03 | locus YLR342W, strain FKS1, stronger effect = lower value 1.02 | locus YLR357W, strain rsc2, stronger effect = lower value 0.962 | locus YLR370C, strain arc18, stronger effect = lower value 1 | locus YLR371W, strain rom2, stronger effect = lower value 0.989 | locus YLR384C, strain iki3, stronger effect = lower value 0.982 | locus YLR418C, strain cdc73, stronger effect = lower value 1.02 | locus YML016C, strain PPZ1, stronger effect = lower value 0.993 | locus YML032C, strain rad52, stronger effect = lower value 1.01 | locus YML120C, strain ndi1, stronger effect = lower value 1 | locus YML124C, strain tub3, stronger effect = lower value 0.996 | locus YMR058W, strain fet3, stronger effect = lower value 0.999 | locus YMR078C, strain ctf18, stronger effect = lower value 0.996 | locus YMR125W, strain sto1, stronger effect = lower value 0.996 | locus YMR129W, stronger effect = lower value 0.991 | locus YMR205C, strain PFK2, stronger effect = lower value 1.01 | locus YMR223W, strain ubp8, stronger effect = lower value 1.01 | locus YMR231W, strain pep5, stronger effect = lower value 1 | locus YMR263W, strain SAP30, stronger effect = lower value 0.989 | locus YMR307W, strain GAS1, stronger effect = lower value 1.06 | locus YNL067W, strain RPL9B, stronger effect = lower value 0.984 | locus YNL071W, strain lat1, stronger effect = lower value 1 | locus YNL183C, strain NPR1, stronger effect = lower value 0.953 | locus YNL209W, strain ssb2, stronger effect = lower value 1.01 | locus YNL233W, strain BNI4, stronger effect = lower value 1.01 | locus YNL248C, strain rpa49, stronger effect = lower value 1 | locus YNL250W, strain rad50, stronger effect = lower value 0.975 | locus YNL271C, strain bni1, stronger effect = lower value 0.999 | locus YNL298W, strain CLA4, stronger effect = lower value 0.995 | locus YNL307C, strain MCK1, stronger effect = lower value 0.992 | locus YNL322C, strain KRE1 (second series), stronger effect = lower value 0.979 | locus YNR049C, strain mso1, stronger effect = lower value 0.984 | locus YNR052C, strain pop2, stronger effect = lower value 0.998 | locus YOL006C, strain TOP1, stronger effect = lower value 1.07 | locus YOL012C, strain htz1 1.05 | locus YOL147C, strain pex11, stronger effect = lower value 0.998 | locus YOR001W, strain rrp6, stronger effect = lower value 1 | locus YOR061W, strain CKA2, stronger effect = lower value 1 | locus YOR069W, strain VPS5, stronger effect = lower value 0.988 | locus YOR070C, strain gyp1, stronger effect = lower value 1.01 | locus YOR080W, strain dia2, stronger effect = lower value 0.99 | locus YOR083W, strain WHI5, stronger effect = lower value 0.998 | locus YOR106W, strain vam3, stronger effect = lower value 1.01 | locus YOR136W, strain idh2, stronger effect = lower value 0.983 | locus YOR144C, strain elg1, stronger effect = lower value 0.995 | locus YOR184W, strain ser1, stronger effect = lower value 1 | locus YOR231W, strain MKK1, stronger effect = lower value 1.02 | locus YOR265W, strain rbl2, stronger effect = lower value 0.991 | locus YOR270C, strain vph1, stronger effect = lower value 1.04 | locus YOR290C, strain snf2, stronger effect = lower value 1 | locus YOR316C, strain cot1, stronger effect = lower value 0.99 | locus YPL051W, strain arl3, stronger effect = lower value 0.996 | locus YPL055C, strain LGE1, stronger effect = lower value 1.03 | locus YPL078C, strain atp4, stronger effect = lower value 0.991 | locus YPL106C, strain sse1, stronger effect = lower value 0.984 | locus YPL240C, strain hsp82, stronger effect = lower value 1.01 | locus YPL256C, strain CLN2, stronger effect = lower value 1.01 | locus YPR119W, strain clb2, stronger effect = lower value 1.01 | locus YPR141C, strain kar3, stronger effect = lower value 0.985 | locus YPR163C, strain tif3, stronger effect = lower value 0.995 | locus YPR167C, strain met16, stronger effect = lower value 0.998 | strain wtn01, stronger effect = lower value 0.989
